High-throughput results: PubChem BioAssay, National Center for Advancing Translational Sciences (NCATS)
GLA inh pH 4.5 = blocks human alpha-galactosidase A at pH 4.5 | P06280 | purified enzyme, 4-MU-alpha-Gal fluorescence, pH 4.5 | activity change, negative = inhibition, % at 105 µM | 230,000 tested, under 10 active | AID 1467;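 note: 0% = full activity with enzyme and -100% = basal without enzyme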
ALDH1A1 inh = ALDH1A1 (human) enzyme inhibition. Purified ALDH1A1, NADH fluorescence, propionaldehyde substrate. Potency, µM (top dose mostly 75.3 µM), for the others: at the top dose activity, negative = inhibition, actives largely listed as inhibitors. 220,000 compounds, 7.3% hits. AID 1030; active = well fitted inhibition curve with a large enough effect, not every such curve was filed as active; inconclusive = small, poorly fitted or top-dose-only effect, or another doubt; inactive = no such curve, though single readings can be large or run the other way;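 note: potency is the fitted concentration of half-maximal effect; plate controls were no enzyme wells and a reference inhibitor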
aGal spleen mod = alpha-galactosidase A (human) modulation; 240,000 compounds, 0.008% hits; P06280; human spleen homogenate, 4MU-alpha-Gal fluorescence, 40 min; AID 2107; Potency, µM (highest dose often 80 µM), for the others: top-dose activity change, negative = inhibition, usual class: inhibitors;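 note: potency is the fitted concentration of half-maximal effect; 0% = enzyme with vehicle and -100% = no enzyme basal signal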
Target sequence (P06280 32-429 limits assumed): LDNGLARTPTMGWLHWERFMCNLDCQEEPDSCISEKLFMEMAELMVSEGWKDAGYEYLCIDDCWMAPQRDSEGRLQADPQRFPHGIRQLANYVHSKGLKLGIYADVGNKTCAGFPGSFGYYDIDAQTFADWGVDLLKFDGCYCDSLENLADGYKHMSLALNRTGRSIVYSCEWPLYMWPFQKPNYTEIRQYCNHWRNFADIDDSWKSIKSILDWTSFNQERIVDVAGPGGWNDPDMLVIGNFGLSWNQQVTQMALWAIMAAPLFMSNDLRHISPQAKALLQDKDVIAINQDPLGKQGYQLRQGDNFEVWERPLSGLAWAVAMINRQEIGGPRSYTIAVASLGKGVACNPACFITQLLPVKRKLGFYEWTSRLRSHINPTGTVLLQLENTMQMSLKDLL
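Spleen homogenate 1 ug + cpd (titration) + 4-MU-alpha-D-galactopyranoside 1 mM; 37C 40 min; 50 mM citrate/phosphate pH 5.0, 0.01% Tween-20; stop pH 10; fluorescence 365/440; AC50 via Hill.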
ALOX12 inhib = inhibitors of human 12-lipoxygenase (ALOX12); P18054; purified 12-hLO, xylenol orange hydroperoxide absorbance; Potency, µM (series often up to 57.1 µM), for the others: at the highest dose activity change, negative = inhibition, most hits filed as inhibitors; 150,000 compounds, 0.12% hits; note: potency is the fitted concentration of half-maximal effect; nearly all actives have a fitted effect of over 55% in size
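150 nM 12hLO, 25 mM Hepes pH 7.0 + 0.01% Triton X-100; cpd preinc 15 min RT; 40 uM arachidonic acid, 30 min RT; Fe-XO 30 min; A573/A405 ratio as read-out.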
HPGD inh = inhibitors of human 15-hydroxyprostaglandin dehydrogenase (HPGD); purified HPGD, NADH fluorescence kinetic, PGE2 substrate; Potency, µM, inactives show at the highest dose activity change, negative = inhibition, hits mostly inhibitors; 150,000 compounds, 4.3% hits; P15428; AID 894; active = well fitted inhibition curve with a large enough effect, not every such curve was filed as active; inconclusive = small, poorly fitted or top-dose-only effect, or another doubt; inactive = no such curve, though single readings can be large or run the other way; note: potency is the fitted concentration of half-maximal effect
Target sequence (P15428 whole entry, looked up): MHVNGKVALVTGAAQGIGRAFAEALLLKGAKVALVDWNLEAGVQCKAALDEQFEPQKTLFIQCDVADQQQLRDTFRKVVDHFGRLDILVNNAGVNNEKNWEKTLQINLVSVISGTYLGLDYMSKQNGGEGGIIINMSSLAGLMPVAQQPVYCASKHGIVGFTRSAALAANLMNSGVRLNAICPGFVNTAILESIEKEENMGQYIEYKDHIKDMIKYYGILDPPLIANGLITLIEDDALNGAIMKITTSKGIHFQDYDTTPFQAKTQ
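NADH formation kinetics: reaction with 30 uM PGE2 and 1 mM NAD+ (final), 20 nM enzyme, Tris-HCl pH 8 with Tween 20, after 15 min compound preincubation at room temperature. Fluorescence change, last versus first of five reads.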
PNC inhibitor = inhibitors of perinucleolar compartment assembly; PC3M PTB-GFP, PNC prevalence imaging, 16 h; stronger effect = lower value; activity change (PNC), negative = inhibition, % at 10 µM; 140,000 compounds, 3.1% hits; AID 2417;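 active = readout at or below -70, meaning at least 70% loss of cells showing the perinucleolar compartment, a nuclear body marking cancer cells; inconclusive = readout between -30 and a set limit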;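 note: plate controls were DMSO wells for no effect and camptothecin positive control wells for full effect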
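Read-out is percentage of cells bearing a perinucleolar compartment, from automated 20x imaging of fixed, Hoechst-stained PC3M PTB-GFP cells. Cells were seeded 4 h, then exposed 16 h to compound (23 nl of library stock) in duplicate plates.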
An asterisk follows results filed as active; u = inconclusive; x = not tested or not shown; [ ] = another dose, or the depositor's remark. A selection: hits, their analogues and other compounds. The true share with any hit is near 10%. Unless noted, calls come from the whole dose curve; as a rule, active = well fitted curve in the direction sought with a large enough effect; inconclusive = small, poorly fitted or top-dose-only effect, or another doubt; inactive = no such curve, though single readings can be large; an effect the other way counts as inactive or inconclusive. Unless noted, % is set by controls: 0 for no effect and ±100 for the full control effect.

SMILES	GLA inh pH 4.5	ALDH1A1 inh	aGal spleen mod	ALOX12 inhib	HPGD inh	PNC inhibitor
CC(C)[C@@H](CC(=O)N[C@@H]1CCNC[C@H]1C(=O)N[C@H](CC(=O)N[C@@H](CCC(=O)O)CC(=O)O)Cc1c[nH]c2ccccc12)NC(=O)C[C@H](Cc1ccccc1)NC(=O)[C@@H]1CNCC[C@H]1N	-0.9	5.2%	5.5%	0.1%	-9.3%	x
CCCCN(CCCC)S(=O)(=O)c1ccc(SCC(=O)OCC)c([N+](=O)[O-])c1	-7.5	u	1.5%	-0.3%	-17.1%	-87.5*
COCCn1nnnc1CN(Cc1cccnc1)Cc1cc2cc(OC)ccc2[nH]c1=O	9.5	u	-3.8%	-16.6%	u	u
CCN(CC)c1ccc(C(=O)N/N=C(\C)c2ccc(O)cc2)cc1	-3.5	25.1µM*	-12.6%	3.0%	-22.0%	10.5
CCOC(=O)c1c(NC(=O)CSc2nnc(-c3cccnc3)o2)sc2c1CCC2	-2.3	10.3%	11.2%	1.5%	-18.7%	-100.0*
CCN(CC(=O)Nc1sc2c(c1C#N)CCC(C)C2)Cc1nc2ccccc2c(=O)[nH]1 (stereo not drawn)	-17.0	25.1µM*	7.8%	x	x	x
COc1cccc(-c2cncnc2NCc2ccccc2)c1	-2.1	u	4.1%	8.6%	14.1µM*	x
O=C1NC(=S)S/C1=C/c1ccc(N2CCOCC2)o1	-1.9	7.8%	6.1%	-27.9%	7.94µM*	-14.4
Cc1cc(C(=O)N2CCN(S(C)(=O)=O)CC2)sc1-c1ccccc1	3.3	9.5%	2.4%	5.9%	-6.2%	-3.2
O=C1CC(NC23CC4CC(CC(C4)C2)C3)C(=O)N1c1ccc2c(c1)OCO2 (stereo not drawn)	-0.7	11.2µM*	5.0%	-0.7%	-4.5%	-15.6
O=C(CSc1nc2ccccc2c(=O)[nH]1)N1CCOCC1	-0.6	7.9%	11.8%	-2.3%	-11.4%	17.7
c1cncc(N=c2scc(-c3cccc4ccccc34)n2CCCn2ccnc2)c1	-3.0	u	-7.0%	-0.2%	-21.5%	-92.5*
COc1ccc(N2C(=O)C(Cl)=C(Nc3ccccc3O)C2=O)cc1	0.9	15.8µM*	5.1%	-12.7%	14.1µM*	u
O=C(Nc1cccc2c1CCCC2)C1CCN(c2nnnn2-c2ccccc2)CC1	-2.0	8.91µM*	-3.8%	0.0%	-10.4%	u
Nc1ncnc2c1ncn2[C@@H]1O[C@@H](CO)[C@H](O)[C@@H]1O	x	x	x	2.1%	x	x
CN1/C(=C\C=O)C(C)(C)c2ccccc21	-0.6	-6.2%	0.5%	x	x	x
CCC(=O)Nc1cc2c(C)cc(=O)oc2cc1C	-3.6	u	1.7%	-0.9%	u	-9.5
C=CCn1c(N)c(C(=O)NCCC2=CCCCC2)sc1=S	-8.9	3.55µM*	-7.4%	-18.8%	14.1µM*	-9.0
COCCN1C(=O)C(CC(=O)Nc2ccccc2)SC1=Nc1ccc(OC)cc1 (stereo not drawn)	9.0	-7.4%	3.9%	-4.7%	-6.0%	1.8
Cn1c(-c2c(N)n(C3CCCC3)c3nc4ccccc4nc23)nc2ccccc21	-29.4	4.8%	8.6%	-14.7%	-10.9%	-94.4*
COc1ccc(-n2c(=S)[nH]c3[nH]ncc3c2=O)cc1	-5.7	x	10.6%	x	x	x
Fc1ccc2nc(Nc3nc4cc5c(cc4s3)OCO5)sc2c1	-10.5	u	2.6%	-1.2%	u	u
Cc1cc(S(=O)(=O)N2CCCC2)ccc1OCC(=O)N1CCC(C(N)=O)CC1	4.9	u	1.3%	x	x	x
c1ccc2[nH]c(SN3CCOCC3)nc2c1	-2.8	0.794µM*	5.4%	7.7%	11.2µM*	6.2
COC(=O)c1ccc(C(=O)OC)c(NC(=S)N2CCCC(C)C2)c1 (stereo not drawn)	1.3	u	24.4%	1.7%	-3.9%	31.3
SMILES	GLA inh pH 4.5	ALDH1A1 inh	aGal spleen mod	ALOX12 inhib	HPGD inh	PNC inhibitor
Cn1c(=O)c2c(ncn2CCO)n(C)c1=O	-12.6	4.3%	1.1%	1.9%	-12.7%	x
Cc1ccc2[nH]c(=O)c(CN(Cc3ccc4c(c3)OCO4)Cc3nnnn3C3CCCC3)cc2c1	-11.3	20µM*	-12.7%	-17.9%	-26.8%	-22.8
COc1ccc(Cl)cc1C(=O)NC(=S)Nc1cc(-c2nc3ccccc3[nH]2)ccc1C	-0.2	3.98µM*	7.4%	-24.9%	-17.4%	9.1
CNC(=S)N1CCN(c2cccc(OC)c2)CC1	7.8	-10.8%	-2.8%	2.1%	-18.3%	49.0
Cc1ccc(CN2C(=O)CCC2C(=O)NC2CCCC2)cc1 (stereo not drawn)	-3.7	3.0%	5.1%	-1.2%	-9.3%	17.8
Cc1ccccc1CN(c1ccc(C(=O)NCc2ccccn2)cc1)S(C)(=O)=O	-24.2	5.7%	5.2%	x	x	x
CC(=O)NC1C(=O)N(CCc2ccccc2)c2ccccc21 (stereo not drawn)	-3.8	u	6.7%	-1.2%	-2.9%	-29.9
COc1ccc(CN(C)C(=O)CCl)cc1	-1.4	0.501µM*	1.2%	x	x	x
CC(C)NC(=O)CSc1nc(N)c(NC(=O)c2ccccc2F)c(=O)[nH]1	7.7	-2.5%	-2.7%	0.0%	-3.2%	-91.4*
Fc1ccc(CSc2nncn2NC/C=C/c2ccccc2)cc1	-2.4	4.4%	1.8%	-5.5%	0.2%	-83.2*
COC(=O)c1c(C)oc2c1cc(NS(=O)(=O)c1cccs1)c1ccccc12	-15.3	7.94µM*	-3.4%	-5.9%	-2.1%	21.0
O=C(c1cccnc1)N1N=C(C2CCCCC2)CC1(O)C(F)(F)F (stereo not drawn)	0.2	12.6µM*	-27.9%	x	x	x
CS(=O)(=O)Nc1nnc(Cc2ccccc2)s1	0.5	-8.4%	0.6%	1.6%	-24.2%	-100.0*
O=C(c1ccco1)N1CCC2(CC1)CCN(C(c1ccccc1)c1ccccc1)CC2	x	0.6%	-8.9%	1.4%	-1.8%	x
COc1ccc(S(=O)(=O)N(C)C)cc1NCC(=O)Nc1ccc(Br)cc1F	-23.4	11.2µM*	4.7%	-12.2%	-13.7%	0.0
CCOC(=O)C1=C(C)NC(=S)N(C(C)=O)C1c1ccccc1 (stereo not drawn)	-4.7	25.1µM*	8.4%	8.9%	-18.5%	u
Fc1ccc(CSc2nncn2NCc2ccccc2)cc1	3.0	3.9%	4.9%	-5.7%	1.8%	-20.8
COc1ccc(N2CCN(C3CC(=O)NC3=O)CC2)cc1 (stereo not drawn)	-1.0	6.9%	-1.1%	-2.4%	x	3.0
O=c1[nH]c(=O)n(C2CC(O)C(CO)O2)cc1C(F)(F)F (stereo not drawn)	-3.8	4.4%	1.9%	-2.9%	-3.4%	x
CC(=O)Nc1ccc(S(=O)(=O)NCC(=O)OCC(=O)N2CCCc3ccccc32)cc1	12.7	-7.5%	-0.9%	-3.4%	-0.4%	-99.5*
COc1ccc(/C=N/n2c(-c3cccs3)n[nH]c2=S)cc1	3.9	-8.7%	-8.9%	-17.4%	3.98µM*	23.4
